Source: PubChem
PPARg SRC1 recr – PPARgamma-driven SRC-1 recruitment agonism | P37231 | PPARgamma-SRC-1 coactivator recruitment biochemical assay | activation, % at 8 µM | 200,000 compounds, 0.41% hits; in the data active = activation above about 19%;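 note: 0% = DMSO and 100% = reference agonist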
PPARg SRC2 recr – agonists of SRC-2 recruitment by human PPARgamma; P37231; 200,000 compounds, 0.34% hits; activation, % at 8 µM; PPARgamma LBD-SRC-2 recruitment, biochemical; AID 1032; in the data active = activation above about 22%;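 note: 0% = vehicle and 100% = reference agonist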
TR-FRET SRC-2 ct – flags TR-FRET format artefacts in PPARgamma SRC-2 recruitment agonist screen; 200,000 compounds, 0.4% hits; TR-FRET artefact counter-screen; hits give high values; TR-FRET ratio at 8 µM
SRC3 TRFRET art – flags TR-FRET format artefacts in PPARgamma SRC-3 recruitment agonist screen | TR-FRET artefact counter-screen, PPARgamma/SRC-3 format; hits give high values | TR-FRET ratio at 8 µM | 99,000 compounds, 0.39% hits | AID 1048
PPARg SRC3 recr – promotes SRC-3 coactivator recruitment by human PPARgamma; AID 731; biochemical PPARgamma/SRC-3 coactivator recruitment assay; 200,000 compounds, 0.26% hits; activation, % at 8 µM; P37231; in the data active = activation above about 23%;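 note: 0% = DMSO and 100% = reference agonist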
SRC1 TRFRET art – flags TR-FRET format artefacts in PPARgamma SRC-1 recruitment agonist screen; TR-FRET detection artefact counter-screen, emission ratio; hits give high values; TR-FRET ratio at 8 µM; 99,000 compounds, 0.34% hits; in the data active = TR-FRET ratio above about 2300
PPARg SRC2 conf – human PPARgamma SRC-2 recruitment agonism, confirmation | shares compounds with PPARg SRC3 recr | biochemical SRC-2 recruitment by PPARgamma | activation, % at 8 µM | 790 compounds, 52% hits; in the data active = activation above about 22%;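 note: 0% = vehicle alone and 100% = reference agonist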
PPARg SRC1 ag – confirmation of agonists of SRC-1 recruitment by human PPARgamma | AID 1300 | activation, % at 8 µM | PPARgamma–SRC-1 coactivator recruitment biochemical assay | shares compounds with PPARg SRC3 recr | 790 compounds, 43% hits; in the data active = activation above about 20%;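 note: 0% = vehicle wells and 100% = reference agonist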
PPARg SRC3 conf – human PPARgamma SRC-3 recruitment agonism, confirmation. shares compounds with PPARg SRC3 recr. biochemical PPARgamma-SRC-3 coactivator recruitment, agonist mode. activation, % at 8 µM. 790 compounds, 29% hits. AID 1301; in the data active = activation above about 24%;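 note: 0% = vehicle wells and 100% = reference agonist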
Target sequence (P37231 whole entry, looked up): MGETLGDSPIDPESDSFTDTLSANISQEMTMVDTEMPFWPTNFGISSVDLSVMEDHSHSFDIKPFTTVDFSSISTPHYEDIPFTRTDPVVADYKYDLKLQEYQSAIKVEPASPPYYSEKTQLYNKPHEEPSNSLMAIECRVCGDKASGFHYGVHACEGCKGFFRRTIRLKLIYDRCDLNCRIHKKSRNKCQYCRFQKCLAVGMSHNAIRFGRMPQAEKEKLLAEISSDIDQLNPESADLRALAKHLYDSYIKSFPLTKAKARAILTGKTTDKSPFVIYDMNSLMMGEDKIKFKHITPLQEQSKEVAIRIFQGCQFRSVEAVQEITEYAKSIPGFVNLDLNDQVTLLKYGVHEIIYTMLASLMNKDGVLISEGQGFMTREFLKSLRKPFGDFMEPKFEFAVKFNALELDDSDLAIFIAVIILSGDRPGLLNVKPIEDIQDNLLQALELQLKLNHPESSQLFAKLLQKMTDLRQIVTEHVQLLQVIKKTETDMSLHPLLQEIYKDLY
Target sequence (Q9Y6Q9 whole entry, looked up): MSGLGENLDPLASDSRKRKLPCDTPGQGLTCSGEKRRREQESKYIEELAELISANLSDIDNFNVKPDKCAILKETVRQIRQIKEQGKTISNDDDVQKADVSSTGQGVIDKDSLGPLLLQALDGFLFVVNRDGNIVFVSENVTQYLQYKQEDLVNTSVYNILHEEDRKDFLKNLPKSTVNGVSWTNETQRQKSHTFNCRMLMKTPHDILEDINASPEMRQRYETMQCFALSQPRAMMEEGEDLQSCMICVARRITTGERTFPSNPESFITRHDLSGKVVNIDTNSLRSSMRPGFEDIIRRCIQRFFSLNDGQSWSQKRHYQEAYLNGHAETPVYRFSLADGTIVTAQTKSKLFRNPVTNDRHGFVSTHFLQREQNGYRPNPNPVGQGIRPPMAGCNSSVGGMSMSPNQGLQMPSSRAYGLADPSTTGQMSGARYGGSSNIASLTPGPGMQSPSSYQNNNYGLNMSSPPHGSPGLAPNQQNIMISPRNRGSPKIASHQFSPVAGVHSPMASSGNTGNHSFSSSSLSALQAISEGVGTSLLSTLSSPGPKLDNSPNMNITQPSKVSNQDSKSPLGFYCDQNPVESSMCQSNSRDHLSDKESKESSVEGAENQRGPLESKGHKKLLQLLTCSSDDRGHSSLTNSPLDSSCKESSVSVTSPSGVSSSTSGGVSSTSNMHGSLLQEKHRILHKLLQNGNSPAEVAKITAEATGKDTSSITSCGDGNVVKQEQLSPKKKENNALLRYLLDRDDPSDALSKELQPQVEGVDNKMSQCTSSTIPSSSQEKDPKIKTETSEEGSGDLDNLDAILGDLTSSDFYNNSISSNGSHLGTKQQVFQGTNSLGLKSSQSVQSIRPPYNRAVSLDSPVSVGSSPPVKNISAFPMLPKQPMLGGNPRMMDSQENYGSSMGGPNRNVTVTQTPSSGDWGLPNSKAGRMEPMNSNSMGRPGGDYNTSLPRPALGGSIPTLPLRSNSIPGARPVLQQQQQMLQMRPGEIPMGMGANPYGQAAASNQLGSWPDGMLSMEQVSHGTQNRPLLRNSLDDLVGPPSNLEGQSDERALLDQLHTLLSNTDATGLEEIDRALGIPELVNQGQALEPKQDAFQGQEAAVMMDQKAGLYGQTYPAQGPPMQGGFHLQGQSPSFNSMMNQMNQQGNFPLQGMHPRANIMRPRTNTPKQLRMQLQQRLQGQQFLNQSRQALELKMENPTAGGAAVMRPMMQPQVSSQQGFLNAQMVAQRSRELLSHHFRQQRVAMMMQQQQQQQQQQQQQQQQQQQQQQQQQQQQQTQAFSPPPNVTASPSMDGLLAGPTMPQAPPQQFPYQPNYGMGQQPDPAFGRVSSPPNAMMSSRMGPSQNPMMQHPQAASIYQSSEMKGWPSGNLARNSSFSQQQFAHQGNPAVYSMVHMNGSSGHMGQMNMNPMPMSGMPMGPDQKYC
An asterisk follows results filed as active. In the library only some 0.9% were active in any assay of this set; here they are far more common. Cut-off read from the data, not from the text of the source, unless noted: active = TR-FRET ratio above about 2000; inactive = the rest.

What do the screens show for `CCOC(=O)c1c(NC(=O)C(C)Sc2cccc[n+]2[O-])sc2c1CCN(Cc1ccccc1)C2` (stereo not drawn)?
PPARg SRC1 recr: 5; PPARg SRC2 recr: 8; TR-FRET SRC-2 ct: 1644; SRC3 TRFRET art: 1688; PPARg SRC3 recr: 3; SRC1 TRFRET art: 1633

What do the screens show for `Cc1ccc(C(=O)NCc2ccco2)cc1S(=O)(=O)Nc1cccc(Cl)c1`?
PPARg SRC1 recr: 5; PPARg SRC2 recr: 10; TR-FRET SRC-2 ct: 1711; PPARg SRC3 recr: -6

How did Cc1cc2cc(CNC(=O)c3ccc(S(=O)(=O)N4CCCC4)cc3)ccc2n1C do in these assays?
PPARg SRC1 recr: 60*; PPARg SRC2 recr: 83*; TR-FRET SRC-2 ct: 5041*; PPARg SRC3 recr: 88*; PPARg SRC2 conf: 100*; PPARg SRC1 ag: 84*; PPARg SRC3 conf: 59*

How did CCn1c(=O)cc(OCC(=O)NCc2cccnc2)c2ccccc21 do in these assays?
PPARg SRC1 recr: 4; PPARg SRC2 recr: -1; TR-FRET SRC-2 ct: 1642; PPARg SRC3 recr: 1

What do the screens show for `NC(=O)CSc1ncnc2c1oc1ccccc12`?
PPARg SRC1 recr: 120*; PPARg SRC2 recr: 110*; TR-FRET SRC-2 ct: 4661*; PPARg SRC3 recr: 153*; PPARg SRC2 conf: 76*; PPARg SRC1 ag: 55*; PPARg SRC3 conf: 53*

Results for CCn1c(-c2nn(C)cc2Cl)n[nH]c1=S ?
PPARg SRC1 recr: 0; PPARg SRC2 recr: 5; TR-FRET SRC-2 ct: 1771; SRC3 TRFRET art: 1469; PPARg SRC3 recr: -1; SRC1 TRFRET art: 2020

How did Cc1ccc(CSc2nc3ncccc3[nH]2)cc1 do in these assays?
PPARg SRC1 recr: 11; PPARg SRC2 recr: 25*; TR-FRET SRC-2 ct: 1846; PPARg SRC3 recr: 16; PPARg SRC2 conf: 18; PPARg SRC1 ag: 16; PPARg SRC3 conf: 10

What do the screens show for `O=[N+]([O-])c1cccc(/C=N/NS(=O)(=O)c2ccccc2)c1`?
PPARg SRC1 recr: 1; PPARg SRC2 recr: 3; TR-FRET SRC-2 ct: 1638; SRC3 TRFRET art: 1452; PPARg SRC3 recr: 0; SRC1 TRFRET art: 1742

How did CSc1nc2sc3c(c2c2nnnn12)CCCC3 do in these assays?
PPARg SRC1 recr: 45*; PPARg SRC2 recr: 20; TR-FRET SRC-2 ct: 2081*; PPARg SRC3 recr: 70*; PPARg SRC2 conf: 50*; PPARg SRC1 ag: 39*; PPARg SRC3 conf: 26*

Results for CCC(C(=O)Nc1nnc(-c2ccco2)s1)c1ccccc1 (stereo not drawn) ?
PPARg SRC1 recr: 26*; PPARg SRC2 recr: 15; TR-FRET SRC-2 ct: 1806; PPARg SRC3 recr: 27*; PPARg SRC2 conf: 27*; PPARg SRC1 ag: 21*; PPARg SRC3 conf: 20

How did COc1ccccc1Nc1nc(C)cc(=O)[nH]1 do in these assays?
PPARg SRC1 recr: 7; PPARg SRC2 recr: -5; TR-FRET SRC-2 ct: 1643; PPARg SRC3 recr: 6

What do the screens show for `O=C(OCn1ncc(Br)c(Br)c1=O)c1ccccc1Cl`?
PPARg SRC1 recr: 6; PPARg SRC2 recr: 19; TR-FRET SRC-2 ct: 1784; PPARg SRC3 recr: 21

How did COc1ccc2c(c1)O[C@@H](c1cccc(C(F)(F)F)c1)[C@H](OC(=O)N[C@H]1CCCc3ccccc31)C2=O do in these assays?
PPARg SRC1 recr: 10; PPARg SRC2 recr: 25*; TR-FRET SRC-2 ct: 1831; SRC3 TRFRET art: 1457; PPARg SRC3 recr: 1; SRC1 TRFRET art: 1778; PPARg SRC2 conf: 1; PPARg SRC1 ag: 6; PPARg SRC3 conf: 0

Results for CCOc1ccc2[nH]c(=O)c(C(c3nnnn3C3CCCCC3)N3CCN(C)CC3)cc2c1 (stereo not drawn) ?
PPARg SRC1 recr: 23*; PPARg SRC2 recr: 5; TR-FRET SRC-2 ct: 1495; SRC3 TRFRET art: 1653; PPARg SRC3 recr: 1; SRC1 TRFRET art: 2124

What do the screens show for `CCCC(C)NC(=O)c1ccc(OCc2ccc(Cl)cc2)c(OC)c1` (stereo not drawn)?
PPARg SRC1 recr: 62*; PPARg SRC2 recr: 23*; TR-FRET SRC-2 ct: 1657; SRC3 TRFRET art: 1723; PPARg SRC3 recr: 57*; SRC1 TRFRET art: 2154; PPARg SRC2 conf: 31*; PPARg SRC1 ag: 56*; PPARg SRC3 conf: 48*

Results for O=C1C(=O)N(C2CCCC2)C(=O)N1Cc1c(F)cccc1Cl ?
PPARg SRC1 recr: -4; PPARg SRC2 recr: 9; TR-FRET SRC-2 ct: 1494; SRC3 TRFRET art: 1513; PPARg SRC3 recr: 0; SRC1 TRFRET art: 1617

What do the screens show for `CCOC(=O)C1(CCc2ccccc2)CCN(C(=O)c2cnc(C)cn2)CC1`?
PPARg SRC1 recr: 0; PPARg SRC2 recr: 1; TR-FRET SRC-2 ct: 1626; SRC3 TRFRET art: 1687; PPARg SRC3 recr: 2; SRC1 TRFRET art: 1911

How did COCC(=O)Nc1ccc(S(=O)(=O)Nc2ccccn2)cc1 do in these assays?
PPARg SRC1 recr: 4; PPARg SRC2 recr: 6; TR-FRET SRC-2 ct: 1636; SRC3 TRFRET art: 1445; PPARg SRC3 recr: 4; SRC1 TRFRET art: 1869

What do the screens show for `O=C(CSc1nnc2ccccn12)Nc1ccc(S(=O)(=O)N2CCOCC2)cc1`?
PPARg SRC1 recr: 5; PPARg SRC2 recr: 4; TR-FRET SRC-2 ct: 1571; SRC3 TRFRET art: 1548; PPARg SRC3 recr: 4; SRC1 TRFRET art: 1979

Results for S=c1[nH]nc(-c2ccccn2)n1/N=C/c1ccc(-c2ccccc2Br)o1 ?
PPARg SRC1 recr: 69*; PPARg SRC2 recr: 129*; TR-FRET SRC-2 ct: 4475*; SRC3 TRFRET art: 4805*; PPARg SRC3 recr: 69*; SRC1 TRFRET art: 5322*; PPARg SRC2 conf: 82*; PPARg SRC1 ag: 60*; PPARg SRC3 conf: 53*

How did COc1ccc(CSCC(=O)N/N=C/c2ccc(OCC(=O)NCc3ccco3)cc2)cc1 do in these assays?
PPARg SRC1 recr: 7; PPARg SRC2 recr: -1; TR-FRET SRC-2 ct: 1647; PPARg SRC3 recr: 5

How did COc1ccc(NS(=O)(=O)c2ccc(N3CCOCC3)c(NC(=O)c3ccc(OC)cc3)c2)cc1 do in these assays?
PPARg SRC1 recr: 7; PPARg SRC2 recr: -1; TR-FRET SRC-2 ct: 1682; SRC3 TRFRET art: 1564; PPARg SRC3 recr: 0; SRC1 TRFRET art: 1747

How did CC(C)(C)c1ccc(OCCCC(=O)N2CCOCC2)cc1 do in these assays?
PPARg SRC1 recr: -3; PPARg SRC2 recr: 2; TR-FRET SRC-2 ct: 1540; SRC3 TRFRET art: 1487; PPARg SRC3 recr: 1; SRC1 TRFRET art: 1643

What do the screens show for `C=CCOc1nc(N(C)C)nc(N(C)C)n1`?
PPARg SRC1 recr: 0; PPARg SRC2 recr: 10; TR-FRET SRC-2 ct: 1677; PPARg SRC3 recr: 1

How did CCOC(=O)c1cccc(-n2c(-c3ccc(OC)cc3)nc3nc4ccccc4nc32)c1 do in these assays?
PPARg SRC1 recr: 3; PPARg SRC2 recr: 0; TR-FRET SRC-2 ct: 1540; SRC3 TRFRET art: 1623; PPARg SRC3 recr: 1; SRC1 TRFRET art: 1740
